This assay is described as follows: Secondary Assay for lipid storage modulators: Hela cell LDSA assay for probe SAR. As to conditions: HeLa lipid droplet accumulation, BODIPY 493/503 cytometry, oleate-fed. The text has this: NIH Molecular Libraries Probe Production Centers Network [MLPCN] NIH Chemical Genomics Center [NCGC] MLPCN Grant: 1 R03 MH085686-01 Assay Submitter (PI): Beller, Mathias; Max-Planck-Institut fur Biophysikalische Chemie NCGC Assay Overview: Storing lipids as a reservoir for energy or the anabolism of elementary metabolites is a common feature of probably all cells and is conserved from bacteria to humans. The universal cellular lipid storage organelle is the so-called lipid storage droplet (LD). Although ubiquitous, LDs share a simple structure composed of a hydrophobic core that harbors the storage lipids, which is shielded by a droplet-specific phospholipid monolayer to which proteins are attached. The current model of LD biogenesis involves an incorporation of the lipid core into the membrane leaflets of the endoplasmic reticulum (ER) followed by a subsequent budding-like maturation of a LD, which ultimately pinches off. […]
NCGC Assay Protocol Summary: The assay was performed with Hela cells, using an oleic acid feeding protocol similar to the S3 assay. […] Fluorescence was detected by excitation of the fluorophores with a 488-nm laser on an Acumen Explorer (TTP Lab Tech). […] Cells were detected using channel 3 (575-640 nm) with 5-um width and 100-um depth filters. The ratio of the number of objects in PMT channel 2 over the number of objects in PMT channel 3 was also calculated. […]

Results filed as inconclusive are left out. Calls of active or inactive are those of the source. The call rests on the fitted dose curve; in most records, active means well fitted curve in the direction sought with a large enough effect; inconclusive means small, poorly fitted or top-dose-only effect, or effect the other way, or another doubt; inactive means no such curve, though single readings can be large or run the other way.

Take `CCC/C=C/C/C=C/C=C/C=N/NN=O`: the Potency was 11.2 nM (active).

The values are drawn from PubChem BioAssay AID488900 (National Center for Advancing Translational Sciences (NCATS), 2010).
